p53 reactivation: qHTS assay for re-activators of p53 using a Luc reporter; AID 504706, 2011; H1299 p53-A138V BP100-luciferase reporter, luminescence, 24 h; Potency, µM (titrated, usually from 92.2 µM), for the others: top-dose activity change, positive = activation, actives largely listed as activators; 0.063% of 320,000 active; active means well fitted activation curve with a large enough effect; inconclusive means small, poorly fitted or top-dose-only effect; inactive means no such curve, though single readings can be large or run the other way; further: potency means the concentration at half of the fitted maximal effect; % of control where 0% means no effect; nearly all actives have a fitted effect of over 45% in size
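H1299 (p53-null), stable ts p53-A138V + BP100-Luc; 1000 cells/well, Opti-MEM/10% FBS; cpd 4 pt, 1:5; 24 h, 37 deg C, 5% CO2; detection reagent 10 min RT; luminescence.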
KCNH2 3.1 inh: qHTS for Inhibitors of KCHN2 3.1: Mutant qHTS. Potassium voltage-gated channel subfamily H member 2, brain isoform KCNH2 3.1 (human). U2OS KCNH2 3.1, thallium flux FluxOr; hits give low values. activity change, % (tested at about 1.8 µM). 0.95% of 340,000 active;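 active means maximum activity change below -70%; inconclusive means maximum activity change from -70% to -50%; inactive means maximum activity change above -50%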;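 further: thallium influx rate constant from kinetic fluorescence after stimulation buffer; on the % scale 0 is the no-effect control and ±100 the full control effect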
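Measured as rate of thallium-driven FluxOr signal in transduced U2OS cells carrying the 3.1 channel, read kinetically for 2 min upon stimulation; values are rate constants scaled to DMSO control wells.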
TRPV1 PAM: HTS Assay for Compounds that Act as Potentiators of the Vanilloid Receptor 1; TRPV1-expressing cells, Fluo-8 calcium influx, capsaicin EC20 potentiation; potentiation, % at 8.33 µM; 0.02% of 320,000 active; AID 540277, 2011; in the data active means potentiation above about 80%; inconclusive means between about 30% and that limit; further: 0% is about no effect
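Fluo-8 calcium influx in TRPV1-expressing cells, kinetic read (ex 480/em 520 nm). Compound added and read 3 min for agonist activity, followed by capsaicin at EC20 final and 2 min further read for enhancement.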
hERG WT inh: qHTS for Inhibitors of KCHN2 3.1: Wildtype qHTS. Voltage-gated inwardly rectifying potassium channel KCNH2 (Homo sapiens), Q12809. activity change, % at 1.84 µM. U2OS, BacMam KCNH2, thallium flux FluxOr; hits give low values. 0.37% of 340,000 active;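 active means maximum activity change below -70%; inconclusive means maximum activity change between -70% and -50%; inactive means maximum activity change above -50%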; further: on the % scale 0 is the no-effect control and ±100 the full control effect
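U2OS cells were transduced with wild-type KCNH2 virus (2.03 x 10^8 / mL) for 4 h at room temperature, then cultured overnight at 37 C. Thallium flux was read with FluxOr dye. Rate constants were normalized to DMSO controls.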
ClpP mod: qHTS Assay for Activators of ClpP; purified B. subtilis ClpP, FRET peptide cleavage, 20 min; Potency, µM (highest dose often 57.5 µM), without a hit: at the highest dose activity change, negative = active; 1.9% of 340,000 active; active means well fitted falling curve with a large enough effect; inconclusive means small, poorly fitted or top-dose-only effect; inactive means no such curve, though single readings can be large or run the other way; further: potency means the concentration at half of the fitted maximal effect; the source files actives as falling curves though it sought activators and does not explain the sign; nearly all actives have a fitted effect of over 65% in size
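Purified B. subtilis ClpP, 10 microg/mL final in Tris/HCl pH8 with KCl, BSA, glycerol and Tween-20, cleaved an Abz/nitrotyrosine-quenched decapeptide. Fluorescence (ex 320, em 430) was read at 0 and 20 min at room temperature. Delta was normalized to 5.8 microM ADEP and DMSO/no-enzyme controls.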
TRPV1 ag: HTS Assay for Compounds that Act as Agonists of the Vanilloid Receptor 1. AID 540275, 2011. 0.19% of 320,000 active. Transient receptor potential cation channel subfamily V member 1 (Homo sapiens), Q8NER1. activation, % at 8.33 µM. TRPV1-expressing cells, Fluo-8 calcium influx, agonist mode; in the data active means activation above about 80%; inconclusive means between about 30% and that limit; further: 0% is about no effect
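TRPV1-expressing cells were cultured overnight at 35.5C and loaded with Fluo-8 calcium dye for 40 to 90 min at room temperature. After a 10 s baseline, compound was added and calcium influx was read kinetically for 3 min (ex 480/em 520 nm).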
An asterisk follows results filed as active; ? = inconclusive; · = no result given. A selection: hits, their analogues and other compounds. The true share with any hit is near 2.6%.

SMILES	p53 reactivation	KCNH2 3.1 inh	TRPV1 PAM	hERG WT inh	ClpP mod	TRPV1 ag
CC(Oc1ccccc1F)C(=O)NCC1(N2CCOCC2)CCCCC1 (configuration not stated)	·	·	·	·	-3%	·
Cc1ccc(Cl)cc1NC(=O)c1ccc(-c2nc(CSc3ccccc3)c(C)o2)cc1	·	·	·	·	13µM*	·
Cc1nc2c(S(=O)(=O)c3ccccc3)cnn2c(C)c1C	-3%	11	82*	19	-1%	2
CCCn1nc(NC(=O)COC)c2cc3cc(C)ccc3nc21	3%	16	?	·	-21%	-3
CCC1(C)Cc2ccccc2-c2nc3n(c(=O)c21)CCS3 (configuration not stated)	-6%	-22	-14	2	?	24
COc1ccc(-c2cc(C(F)(F)F)nc(SCC(=O)NCc3cccs3)n2)cc1	5%	-10	-18	8	35µM*	?
CC12CCC(=O)N1C(C(=O)OCC(=O)Nc1cccc(Br)c1)CS2 (configuration not stated)	1%	3	1	21	·	3
CCOCCCNC(=S)N1CCC(C(=O)c2ccc(C)cc2)CC1	·	-3	0	12	32µM*	0
Nc1nc2ccccc2n1CCOc1ccccc1Cl	5%	-10	6	14	1%	-2
Cc1c(-n2cc(C(=O)O)c(=O)c3cc(F)c(N4CCCC(O)C4)c(F)c32)c(=O)n(-c2ccccc2)n1C (configuration not stated)	1%	·	-3	16	10µM*	-12
CSCCC(NS(=O)(=O)c1ccc2c(c1)oc(=O)n2C)C(=O)NCc1ccc(F)cc1 (configuration not stated)	·	·	·	·	1%	·
Cc1ccsc1CNC1C2CC3CC(C2)CC1C3 (configuration not stated)	-5%	1	2	-6	22µM*	4
CCOc1ccc(NC(=O)Nc2nnc(CC)s2)cc1	6%	-5	?	-18	28µM*	-5
COc1ccc(C(=O)COc2ccccc2C(N)=O)cc1	3%	21	2	4	·	-3
COc1cccc(-c2nnc(-c3ccccc3NC(=O)c3cccc(C(F)(F)F)c3)o2)c1	·	·	·	·	-21%	·
CC(=O)Nc1ccc(S(=O)(=O)NCC(=O)N2CCN(S(=O)(=O)c3cccs3)CC2)cc1	0%	-101*	11	2	-3%	0
COc1c(C)cc(Br)cc1C(=O)Nc1ccccc1N1CCN(C(=O)c2ccccc2)CC1	0%	-4	15	2	18µM*	14
Cn1c(=O)c2c(nc(N/N=C/c3ccncc3)n2Cc2ccccc2)n(C)c1=O	-1%	-1	-8	5	-16%	1
Cc1nc(N2CCN(Cc3ccc4c(c3)OCO4)CC2)c2cc(-c3ccccc3)sc2n1	7%	-21	-1	13	·	3
OC(COc1ccc(-c2ccccc2)cc1)CN1CCCCC1 (configuration not stated)	·	-73*	·	14	1%	·
CC1=CC(=O)C(Sc2ccc(C)cc2)=CC1=O	·	-2	·	-18	-2%	·
CCOC(=O)N1CCN(S(=O)(=O)c2ccc(C(=O)Nc3ccc4c(c3)C(=O)NC4=O)cc2)CC1	-3%	12	8	5	20µM*	3
O=C(O)/C=C/C(=O)Nc1ccccc1C(=O)OCC(=O)c1ccc2c(c1)OCCO2	-6%	-1	2	7	·	3
CCCCOc1ccc(-c2nonc2NC(=O)c2ccco2)cc1	·	·	·	·	0%	·

Bioassay records: PubChem BioAssay, National Center for Advancing Translational Sciences (NCATS)
